From PubChem BioAssay (EPA / NIEHS)
Several values for one entry are separate records, joined by “and”; a condition that tells them apart may be missing. Equal values may be shown once. Where a structure was tested more than once in an assay, its records may differ in their call. Activity calls are given as the source filed them. The calls were made as follows: active = hit-call score of the fitted dose curve at least 0.9, where 1 is the maximum; inactive = score below 0.9.

Read-out: CD69, CD69 (gene 969)
Test: BSK_SAg_CD69: BioMAP Diversity Plus: SAg Assay for CD69 Biomarker Activity (AID 2283089);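 as to AC50: cell surface CD69 protein quantified by ELISA with fluorescence detection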
Details: primary human HUVEC with PBMC; actives raise or lower the signal
Outline: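 Values derive from bidirectional fitting relative to DMSO vehicle. Cells: umbilical vein endothelium plus peripheral blood mononuclear cells, treated 24 h before fluorescent ELISA for CD69.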

Structure (SMILES)	outcome	AC50
C=C(C)C(=O)OCCC(F)(F)C(F)(F)C(F)(F)C(F)(F)C(F)(C(F)(F)F)C(F)(F)F	inactive	
O=P(O)(O)OCCC(F)(F)C(F)(F)C(F)(F)C(F)(F)C(F)(F)C(F)(F)F	inactive	
O=C(CC(=O)C(F)(F)C(F)(F)F)C(F)(F)F	inactive	
CCCCCCCCC(F)(F)C(F)(F)C(F)(F)C(F)(F)C(F)(F)C(F)(F)F	inactive	
FC(F)(I)C(F)(F)C(F)(F)C(F)(F)I	inactive	46.7 µM (active)
FC(F)(F)C(F)(F)CNCC(F)(F)C(F)(F)F	inactive	
O=C(O)C(F)(F)C(F)(F)C(F)(F)F	inactive	
O=C(O)C(F)(F)C(F)(F)C(F)(F)C(F)(F)C(F)(F)C(F)(F)C(F)(F)C(F)(F)Cl		30 µM (active) and 45 µM (active)
FC(F)(Br)C(F)(F)C(F)(F)C(F)(F)C(F)(F)C(F)(F)Br	inactive	
CCCCC(CC)COP(=O)(O)OCC(CC)CCCC (centres undefined)	inactive	
COC(=O)CCC(F)(F)C(F)(F)C(F)(F)C(F)(F)F	inactive	
C=CC(=O)OCC(F)(F)C(F)(F)C(F)(F)C(F)(F)C(F)(F)C(F)(F)C(F)(F)F	inactive	
FC(F)(F)C(F)(F)C(F)(F)C(F)(F)C(F)(F)C(F)(F)CC1CO1 (centres undefined)	inactive	
OCC(F)(F)C(F)(F)C(F)(F)C(F)(F)C(F)(F)C(F)F	inactive	
C=CC(F)(F)C(F)(F)C(F)(F)C(F)(F)C(F)(F)C(F)(F)C(F)(F)C(F)(F)C=C	inactive	
OCC(F)(F)C(F)(F)C(F)(F)C(F)F	inactive	
OCCCC(F)(F)C(F)(F)C(F)(F)F	inactive	
O=S(=O)(OCCOC(F)(F)F)C(F)(F)F	inactive	
